Results on 96 compounds are retold here after PubChem BioAssay AID430 (Sanford-Burnham Center for Chemical Genomics, 2006).

Hit rate of the full screen: of about 63,000 compounds, about 1,100 (1.7%) were called active. The sample holds actives, similar compounds and a random draw of the others, so the mix is not that of the screen. Entries with a potency or affinity are not part of this list. A number with no mark means an inactive call. No stated cut-off is given here; in the data, active means cytotoxicity above about 50%; inactive means the rest.

This assay is described as follows: HPDE-C7 pancreatic duct cell viability loss – fluorescence, HTS (AID 430).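 Further: cells exposed to compound for 48 hours before viability readout; 0% = vehicle and 100% = reference cytotoxic drug.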 Conditions: HPDE-C7 pancreatic duct cells viability, at 10 µM, hits give high values.
In the case of `Cc1ccccc1N=C1NC(=O)CS1`, the cytotoxicity was -24.1%.

Turning to `CCCN(CCC)S(=O)(=O)c1ccc(C(=O)Nc2nnc(-c3cccc(OC)c3)o2)cc1`, the cytotoxicity is 66.4% (active).

As for `CC1CCN(C(=O)c2ccc(COc3ccccc3Cl)o2)CC1`, the cytotoxicity was -8.9%.

In the case of `CCCc1cc(C(=O)NC2CCCC2)no1`, the cytotoxicity is -4.5%.

In the case of `CCOC(=O)N1CCN(c2c(N3CCC(N4CCCCC4)CC3)c(=O)c2=O)CC1`, the cytotoxicity is 10.5%.

For the compound `Cc1cc(C)nc(NS(=O)(=O)c2ccc(NC(=O)CCCN3C(=O)c4ccccc4C3=O)cc2)n1`, the cytotoxicity was 1.9%.

Consider `Cc1cc2cc(CN(Cc3ccco3)C(=O)C3CCCCC3)c(=O)[nH]c2cc1C`, for which the cytotoxicity is -2%.

Take `COc1ccc(CN2CCC(=O)NC2=O)cc1`: the cytotoxicity was 6.7%.

As for `COc1ccccc1-c1nnc2sc(-c3cc4ccccc4o3)nn12`, the cytotoxicity was 56.2% (active).

As for `O=C(Nc1ccc(-c2noc(-c3cccs3)n2)cc1)c1cccnc1`, the cytotoxicity is 53.2% (active).

In the case of `CC[C@H](C)C(=O)O[C@H]1C[C@@H](C)C=C2C=C[C@H](C)[C@H](CC[C@@H]3C[C@@H](O)CC(=O)O3)[C@H]21`, the cytotoxicity is 57.6% (active).

As to `COC(=O)CSC1=C(C#N)C(c2ccc(F)cc2)CC(=O)N1` (stereo unspecified), the cytotoxicity is 10.1%.

Turning to `CC(=O)Nc1cc(C(=O)N2CCOCC2)ccc1S(=O)(=O)c1ccc(C)cc1`, the cytotoxicity is -15.2%.

As for `Cc1ccc2c(n1)sc1c(N)ncnc12`, the cytotoxicity is 9.8%.

Take `CCCCCc1c(C)nc(Nc2nc(C)c3cc(OC)ccc3n2)[nH]c1=O`: the cytotoxicity was -0.5%.

Regarding `O=C(Nc1nnc(CC2=CCCCC2)s1)c1cccs1`, the cytotoxicity is 0.5%.

Turning to `CSc1nc(-c2ccco2)nn1C(=O)c1ccco1`, the cytotoxicity was -12.1%.

Turning to `CC1(C)CC(=O)C(C(C2=C(O)CC(C)(C)CC2=O)c2cccc(O)c2)C(=O)C1` (stereo unspecified), the cytotoxicity was 10.5%.

Turning to `Cc1cnc(C(=O)Nc2ccc(N3CCN(C(=O)OC(C)(C)C)CC3)cc2)cn1`, the cytotoxicity is 50.5% (active).

As for `O=C1CC(c2ccc3c(c2)OCO3)c2cc3c(cc2N1)OCO3` (stereo unspecified), the cytotoxicity was -5.6%.

For the compound `CC(C)Sc1nc(NCc2ccco2)c2c3c(sc2n1)COC(C)(C)C3`, the cytotoxicity is 83.4% (active).

`COc1cc(CC(=O)Oc2ccc3c(c2)OCO3)cc(OC)c1OC`: the cytotoxicity was 28.4%.

`COc1cc(OC)cc(C(=O)Nc2ccccc2N2CCOCC2)c1`: the cytotoxicity was -3.9%.

On to `Cc1ccc(NC(=O)c2ccco2)cc1NC(=O)CSc1nnc(-c2cccs2)n1C`, for which the cytotoxicity was -3.6%.

`CCOC(=O)C1=C(CSc2nc(-c3ccncc3)ccc2C#N)OC(N)=C(C#N)C1c1cccnc1` (stereo unspecified): the cytotoxicity is 4%.

Turning to `COc1cccc(-c2cc(C(=O)N3CCN(c4ncccn4)CC3)c3ccccc3n2)c1`, the cytotoxicity is -4.1%.

Take `O=S(=O)(c1ccc(Br)s1)N1CCN(c2ccccc2)CC1`: the cytotoxicity is -10.8%.

For the compound `CNc1cc(C)nc(-n2nc(C)cc2C)n1`, the cytotoxicity was -0.2%.

Regarding `O=C(NCc1ccco1)C1CN(S(=O)(=O)c2ccccc2)CCN1S(=O)(=O)c1ccccc1` (stereo unspecified), the cytotoxicity was -23.1%.

Consider `COC(=O)c1ccc(Oc2c(C)oc3c(CN4CCN(C)CC4)c(O)ccc3c2=O)cc1`, for which the cytotoxicity is -9.6%.

In the case of `COc1ccc(CNC(=O)C(C#N)c2nc3ccccc3nc2N2CCCC2)cc1` (stereo unspecified), the cytotoxicity is -15.8%.

For `CCCc1[nH]nc2c1C(c1ccncc1)C(C#N)=C(N)O2` (stereo unspecified), the cytotoxicity was 6.1%.

In the case of `CC(=O)c1ccc(C(=O)Nc2nnc(-c3ccc(Cl)cc3)o2)cc1`, the cytotoxicity was 66.8% (active).

With `CCN(C(=O)CSc1nc2nc(C)cc(C)n2n1)c1ccccc1`, the cytotoxicity was -4%.

For `Cc1ccc(C(=O)C2=C(O)C(=O)N(c3ncccn3)C2c2cccc(Cl)c2)o1` (stereo unspecified), the cytotoxicity was 22.7%.

Turning to `COc1cccc(CN(C)C(=O)c2ccc(S(=O)(=O)N3CCCC3)cc2)c1OC`, the cytotoxicity is -5.4%.

On to `O=C(Nc1ccccc1)N(Cc1cccs1)C1CCCC1`, for which the cytotoxicity is -7.6%.

As for `c1coc(CNc2nc3sc4c(c3c3ncnn23)CCCC4)c1`, the cytotoxicity was -5.5%.

Regarding `Cc1ccc(-c2cc(-c3ccccc3Cl)c(C#N)c(N)n2)o1`, the cytotoxicity was 11.3%.

With `Cc1nc(N2CCC(C)CC2)c2c(C)c(C(=O)O)sc2n1`, the cytotoxicity is -38.1%.

With `CCn1c(SCC(=O)Nc2nc3ccccc3s2)nnc1-c1ccc(OC)cc1`, the cytotoxicity is 58.5% (active).

`Cn1c(N2CCCCC2)nc2c1c(=O)n(Cc1cccc(Br)c1)c(=O)n2C`: the cytotoxicity is -15.8%.

With `Cc1cc(C)cc(N2CCCn3c2nc2c3c(=O)n(CCN3CCOCC3)c(=O)n2C)c1`, the cytotoxicity is -6.7%.

As to `CCOCCN1CCN(c2c(C)c(C)nc3cc(-c4cc(OC)cc(OC)c4)nn23)CC1`, the cytotoxicity is 21.4%.

Turning to `COc1ccc(C(O)c2coc3ccc(O)c(CN(C)C)c23)cc1` (stereo unspecified), the cytotoxicity was 8.4%.

With `COc1nc(Oc2ccc(C(=O)OCC(N)=O)cc2)nc(N(C)C)n1`, the cytotoxicity is 3.8%.

In the case of `CCOC(=O)C1CCCN(CC(=O)NC2=Nc3ccccc3N=C(C)C2c2ccccc2)C1` (stereo unspecified), the cytotoxicity was 3.8%.

Regarding `CCOC(=O)N1CCN(C(=O)C2CCCN(S(C)(=O)=O)C2)CC1` (stereo unspecified), the cytotoxicity was 2.7%.

In the case of `Cc1ccc(S(=O)(=O)Nc2nc3ccccc3nc2NCc2ccco2)cc1C`, the cytotoxicity was -2.8%.

`CC(C)c1nc2oc3c(NCC4CCCO4)ncnc3c2c2c1CCC2` (stereo unspecified): the cytotoxicity is 114% (active).

For the compound `O=C(Nc1nc(-c2ccncc2)cs1)c1ccco1`, the cytotoxicity was 9.1%.

For `N#Cc1c(/N=C/N2CCCC2)oc(-c2ccccc2)c1-c1ccccc1`, the cytotoxicity is 13.1%.

For the compound `COc1ccc(/C(O)=C2/C(=O)C(=O)N(Cc3cccnc3)C2c2ccccn2)cc1` (stereo unspecified), the cytotoxicity is -4.2%.

Consider `CN1/C(=C/C(=O)c2nc(S(C)(=O)=O)ncc2Cl)C(C)(C)c2ccccc21`, for which the cytotoxicity was 110% (active).

Consider `Cc1cccc(OCc2nnc(SCC(=O)Nc3cc(C)on3)n2C)c1`, for which the cytotoxicity is -0.4%.

In the case of `CCOc1ccc(C)cc1S(=O)(=O)NC1CCCCC1`, the cytotoxicity was 4.3%.

On to `Cn1nccc1C(=O)NCCN1C(=O)OC(C)(C)C1(C)O` (stereo unspecified), for which the cytotoxicity is -1.1%.

For `Cc1ccc(S(=O)(=O)Cn2nnnc2C(CC(C)C)N2CCN(C(=O)c3ccco3)CC2)cc1` (stereo unspecified), the cytotoxicity was 4.4%.

Consider `O=C(CCn1c(=O)oc2ccccc21)N1CCCCCC1`, for which the cytotoxicity is 10.9%.

On to `COc1cccc(CN(Cc2cccnc2)S(=O)(=O)c2ccc(-n3cnnn3)c(C)c2)c1`, for which the cytotoxicity was 4.5%.

Regarding `COc1cc(C2c3c(n[nH]c3C)C(=O)N2c2ccc(C)cc2)ccc1O` (stereo unspecified), the cytotoxicity was 53.1% (active).

For `Cc1ccccc1OCC(O)Cn1c(SC(C)C)nc2c1c(=O)[nH]c(=O)n2C` (stereo unspecified), the cytotoxicity was 0.7%.

In the case of `Cc1ccc(CNC(=O)c2cn(C3CCCCC3)c(=O)c3c2c2ccccc2n3C)o1`, the cytotoxicity is -4%.

On to `COCCNC(=O)c1cc2c(=O)n3cccc(C)c3nc2n1C`, for which the cytotoxicity is 52.8% (active).

As to `Cc1cc(C(=O)Nc2sc3c(c2C#N)CCCC3)no1`, the cytotoxicity is -1.6%.

Take `CC(C)(C)n1nc2c(c1NC(=O)c1ccc(Br)cc1)CS(=O)C2` (stereo unspecified): the cytotoxicity was 0.9%.

In the case of `COc1ccccc1NC(=O)c1nc[nH]c1C(=O)Nc1ccccc1OC`, the cytotoxicity was 17%.

As for `c1ccc(Nc2ccccc2Nc2ccccn2)nc1`, the cytotoxicity is -35.9%.

With `CCc1nnc(NC2=NCCC2)s1`, the cytotoxicity was -21.5%.

For `Cc1nc(SCc2cccc(F)c2)[nH]c(=O)c1C#N`, the cytotoxicity is -9.7%.

On to `O=C(O)COc1ccc(C(=O)Cc2ccc3c(c2)OCCCO3)c(O)c1`, for which the cytotoxicity was -8.7%.

Regarding `Cc1ccc(N2C(=O)CC(N(O)C3CC(=O)N(c4ccc(C)cc4)C3=O)C2=O)cc1` (stereo unspecified), the cytotoxicity is 14.1%.

In the case of `OCc1cn(-c2ccccc2)nc1-c1ccc2c(c1)OCCO2`, the cytotoxicity was -21.5%.

For `CNC(=O)NC(=O)CSc1cccc(C(F)(F)F)c1`, the cytotoxicity was -6.3%.

As for `Cc1ccc(-n2ncc3c(=O)n(Cc4ccccn4)cnc32)cc1C`, the cytotoxicity was 8.3%.

Consider `COc1cc(C(=O)Nc2nc3ccccc3[nH]2)cc(OC)c1OC`, for which the cytotoxicity was -19.5%.

For the compound `CCCSc1nc2c(cnn2-c2ccc(F)cc2)c(=O)[nH]1`, the cytotoxicity is -9.3%.

Take `COC(=O)C(C(=O)OC)C(C(C)C)C(C(=O)OC)C(=O)OC`: the cytotoxicity is 5.9%.

In the case of `COC(=O)CNC(=O)COC(=O)C(Cc1ccccc1)NC(=O)c1ccco1` (stereo unspecified), the cytotoxicity is 6%.

As to `Cc1ccc(S(=O)(=O)N2CCN(C(=O)C3CCCCC3)CC2)cc1`, the cytotoxicity was 7.7%.

As for `NC1=NC(=O)CC(C(=O)NCc2ccccc2)S1` (stereo unspecified), the cytotoxicity is -6.8%.

For `O=C(Nc1ccc(Oc2ccc(NC(=O)c3ccco3)c(NC(=O)c3ccco3)c2)cc1)c1ccco1`, the cytotoxicity was 25%.

For `CCOC(=O)CCn1nc(-c2ccccc2)cc1N`, the cytotoxicity is -7.8%.

As to `O=C(CN1CCCCC1)Nc1ccccc1NC(=O)CN1CCCCC1`, the cytotoxicity is -13.4%.

`COC(=O)c1[nH]c2ccccc2c1NC(=O)CN1CCN(c2cccc(Cl)c2)CC1`: the cytotoxicity is 0.5%.

In the case of `CC(C)(C#CCN1CCCC1)OCCC#N`, the cytotoxicity was -16.7%.

For the compound `O=C1C(=O)N(Cc2ccco2)C(c2cccc(Cl)c2)/C1=C(\O)c1ccc2c(c1)OCCO2` (stereo unspecified), the cytotoxicity is 3.5%.

On to `COC(=O)c1cc2occc2n1CC(=O)Nc1ccc(OC)c(OC)c1`, for which the cytotoxicity is -0.3%.

In the case of `CCc1nc(N2CCOCC2)c(C#N)c2c1CCCC2`, the cytotoxicity is 7.3%.

As for `Cc1ccnc(SCC(=O)O)n1`, the cytotoxicity was -31.8%.

Regarding `O=C(Cc1ccccc1)N1CCCC1c1ccccc1` (stereo unspecified), the cytotoxicity was -22.3%.

As to `O=C(Nc1ccccn1)c1cccnc1`, the cytotoxicity is 0.9%.

Turning to `COc1ccccc1C(=O)N1CCN(c2cccc(C(F)(F)F)c2)CC1`, the cytotoxicity was 60.8% (active).

Take `CCC(C)(C)n1nnnc1C(c1cc2cc(OC)c(OC)cc2[nH]c1=O)N1CCc2ccccc21` (stereo unspecified): the cytotoxicity was 11.4%.

Consider `COc1ccc(Cn2c(C)nc3oc4cc(OC)ccc4c(=O)c3c2=O)cc1`, for which the cytotoxicity was -21%.

Turning to `C=C(C)COc1ccc(-c2nc(N)ncc2Oc2ccccc2OC)c(O)c1`, the cytotoxicity is 0.9%.
